Measurements as given in PubChem BioAssay (NCI).
“And” between values parts separate entries of the source, which are not always exact repeats. Equal entries are not always repeated. The panel holds about 79,000 compounds, 15% with a hit somewhere; the sample as a whole holds those more often. A number with no mark means an inactive call. The source made the active and inactive calls. Cut-off read from the data, not from the text of the source: active = growth inhibition above about 70%; inactive = the rest. Where a SMILES comes first, the peptide text is derived from it. [ ]: non-standard residue; d: D form. ξ: configuration not given here. ξV = CC(C)C(N)C(=O)O

Test: NCI Yeast Anticancer Drug Screen. Data for the bub3 strain (AID 167)
Conditions: S. cerevisiae bub3 mutant strain, active compounds read high
Method: Growth inhibition of yeast strains with defined genetic alterations is measured as a screen for potential anti-cancer activity. Selected strains with alterations in DNA damage repair or cell cycle control were exposed to compounds and growth inhibition was measured relative to vehicle treated controls. The strain used in this assay is bub3

[1] = at 5.0 µM (retest, dose inferred, filed as 0.5)
[2] = at 50.0 µM (retest, dose inferred, filed as 5.0)

SMILES | growth inhibition [1] | growth inhibition [2] | growth inhibition (at 50.0 µM)
CCCCCCCCCCCCCC1=NCC(c2ccc3ccccc3c2)O1 (configuration not stated) | 1% | -6% | -4.7%
c1ccc(C2=NC(c3ccccc3)=NS(S3=NC(c4ccccc4)=NC(c4ccccc4)=N3)=N2)cc1 (configuration not stated) | 30% | 97% (active) | 38%
Cc1ccccc1N=Nc1ccc(N=Nc2ccc(N)nc2N)c(C)c1 | -3% | 9% | 82.2% (active)
O=C1/C(=C/c2ccc(Cl)cc2)Sc2scc(-c3cccc([N+](=O)[O-])c3)[n+]21 | 98% (active) | 99% (active) | 89.8% (active)
CCC(=O)OCOc1ccc(/C=C2\CCC(CN(C)C)C2=O)cc1 (configuration not stated) | 36% | 98% (active) | 84.5% (active)
CSc1ccc(N2C(=O)CSC2=S)cc1Cl | 37% | 82% (active) | 92.4% (active)
O=C(O)c1c2ccccc2nc2[nH]c(=O)[nH]c(=O)c12 | -1% | -5% | 7.1% and 34%
C=C1C(=O)OC2CC(C)C3C4OC4C(O)C3(C)C(O)C12 (configuration not stated) | 2% | 6% | 71% (active)
C=C(C)C(=O)Oc1ccc(NC(=O)c2ccccc2)ccc1=O | 5% and 0% | 94% (active) and 93% (active) | 89.5% (active) and 93% (active)
COC1C(O)C(C)OC(OC2C(Oc3cccc4c(O)c5c(=O)oc6ccc(C)c7c(=O)oc(c34)c5c67)OC(C)C3O[C@H](c4ccccc4)OC32)C1O (some centres not stated) | 74% (active) | 95% (active) | 89.6% (active)
OCCNc1nc(NCCO)c2nc(-c3ccccc3)c(-c3ccccc3)nc2n1 | 6% and -1% | 61% and 43% | -0.8% and 41.7%
CC(C)C(NC(=O)CN)C(=O)O (configuration not stated) (H-Gly-[ξV]-OH) | -75% | -79% | -31.8% and -8.25% and -5.15%
CN(C)Cc1cc(CN(C)C)c(O)c(CN(C)C)c1 | 14% | 39% | -43.5% and 65.3%
CN(C)CCCN=c1c2ccccc2n(O)c2cccc([N+](=O)[O-])c12 | 9% | -10% | 45.4%
